# Measurements taken from the supplement of paper PMC11732987, “Enantioselective OTUD7B fragment discovery through chemoproteomics screening and high-throughput optimisation” (Communications Chemistry, 2025).
# A number with no mark means an inactive call.
# Key:
# Assay in all cases: log2 ratio of Biotin-Ahx-Ub-VS probe labelling (fragment/DMSO); higher = less target engagement (more negative = stronger competition), active = hit call of the paper (q ≤ 0.05, log2 ratio ≤ -1)
# Details in all cases: compound concentration: 200 uM; treatment time: 3 h
# USP16 = USP16 (UniProt Q9Y5T5)
# In short: (§1)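 Global-median-normalised Spectronaut label-free quantities were compared by unpaired t-test, and values are average log2 ratios of fragment over vehicle. Only proteins with ≥2 unique peptides were used. HEK293T lysate (495 µg per sample) was treated in triplicate with fragment at 200 µM or vehicle for 3 h and then with Biotin-Ahx-Ub-VS at 0.5 µM final for 1 h. Labelled DUBs were then NeutrAvidin-enriched, digested with LysC and trypsin, and run by diaPASEF LC-MS/MS.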
# USP19 = target: T1, USP19 (UniProt O94966)
# T1 sequence (whole entry): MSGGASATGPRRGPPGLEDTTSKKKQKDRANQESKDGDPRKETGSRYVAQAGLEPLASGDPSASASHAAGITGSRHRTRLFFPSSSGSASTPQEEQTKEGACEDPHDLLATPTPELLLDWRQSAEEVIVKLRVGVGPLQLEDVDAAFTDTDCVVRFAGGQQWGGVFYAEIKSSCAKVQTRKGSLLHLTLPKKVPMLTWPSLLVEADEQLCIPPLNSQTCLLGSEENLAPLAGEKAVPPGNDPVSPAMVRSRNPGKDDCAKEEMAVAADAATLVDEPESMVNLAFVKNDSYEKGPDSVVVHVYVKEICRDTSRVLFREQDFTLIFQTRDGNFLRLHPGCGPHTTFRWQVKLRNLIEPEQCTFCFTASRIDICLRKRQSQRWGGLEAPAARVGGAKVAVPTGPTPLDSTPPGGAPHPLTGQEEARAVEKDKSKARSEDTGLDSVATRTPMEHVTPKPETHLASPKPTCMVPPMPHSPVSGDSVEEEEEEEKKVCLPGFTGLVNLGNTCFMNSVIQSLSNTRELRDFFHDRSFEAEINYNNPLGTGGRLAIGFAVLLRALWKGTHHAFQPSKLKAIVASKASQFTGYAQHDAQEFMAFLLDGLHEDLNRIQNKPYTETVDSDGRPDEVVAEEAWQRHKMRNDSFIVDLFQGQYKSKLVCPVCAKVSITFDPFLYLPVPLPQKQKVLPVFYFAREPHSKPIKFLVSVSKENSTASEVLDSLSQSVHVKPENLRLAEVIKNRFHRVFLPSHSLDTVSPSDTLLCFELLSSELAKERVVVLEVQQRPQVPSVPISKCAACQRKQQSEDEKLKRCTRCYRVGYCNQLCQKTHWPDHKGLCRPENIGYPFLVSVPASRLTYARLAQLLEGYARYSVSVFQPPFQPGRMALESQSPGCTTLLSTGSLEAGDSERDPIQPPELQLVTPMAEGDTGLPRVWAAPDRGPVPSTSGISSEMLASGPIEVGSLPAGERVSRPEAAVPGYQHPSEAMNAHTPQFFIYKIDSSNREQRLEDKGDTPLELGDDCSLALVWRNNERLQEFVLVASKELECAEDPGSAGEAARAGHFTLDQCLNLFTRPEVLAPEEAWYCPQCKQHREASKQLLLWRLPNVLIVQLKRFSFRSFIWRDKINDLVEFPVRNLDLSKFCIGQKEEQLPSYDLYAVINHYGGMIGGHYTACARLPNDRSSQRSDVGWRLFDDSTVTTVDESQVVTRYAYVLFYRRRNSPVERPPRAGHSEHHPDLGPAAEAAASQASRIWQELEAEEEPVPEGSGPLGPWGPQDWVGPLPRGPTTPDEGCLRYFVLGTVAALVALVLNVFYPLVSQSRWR
# In short: as §1
# USP24 = USP24 (UniProt Q9UPU5)
# In short: as §1
# USP25 = target: T2, USP25 (UniProt Q9UHP3)
# T2 sequence (whole entry): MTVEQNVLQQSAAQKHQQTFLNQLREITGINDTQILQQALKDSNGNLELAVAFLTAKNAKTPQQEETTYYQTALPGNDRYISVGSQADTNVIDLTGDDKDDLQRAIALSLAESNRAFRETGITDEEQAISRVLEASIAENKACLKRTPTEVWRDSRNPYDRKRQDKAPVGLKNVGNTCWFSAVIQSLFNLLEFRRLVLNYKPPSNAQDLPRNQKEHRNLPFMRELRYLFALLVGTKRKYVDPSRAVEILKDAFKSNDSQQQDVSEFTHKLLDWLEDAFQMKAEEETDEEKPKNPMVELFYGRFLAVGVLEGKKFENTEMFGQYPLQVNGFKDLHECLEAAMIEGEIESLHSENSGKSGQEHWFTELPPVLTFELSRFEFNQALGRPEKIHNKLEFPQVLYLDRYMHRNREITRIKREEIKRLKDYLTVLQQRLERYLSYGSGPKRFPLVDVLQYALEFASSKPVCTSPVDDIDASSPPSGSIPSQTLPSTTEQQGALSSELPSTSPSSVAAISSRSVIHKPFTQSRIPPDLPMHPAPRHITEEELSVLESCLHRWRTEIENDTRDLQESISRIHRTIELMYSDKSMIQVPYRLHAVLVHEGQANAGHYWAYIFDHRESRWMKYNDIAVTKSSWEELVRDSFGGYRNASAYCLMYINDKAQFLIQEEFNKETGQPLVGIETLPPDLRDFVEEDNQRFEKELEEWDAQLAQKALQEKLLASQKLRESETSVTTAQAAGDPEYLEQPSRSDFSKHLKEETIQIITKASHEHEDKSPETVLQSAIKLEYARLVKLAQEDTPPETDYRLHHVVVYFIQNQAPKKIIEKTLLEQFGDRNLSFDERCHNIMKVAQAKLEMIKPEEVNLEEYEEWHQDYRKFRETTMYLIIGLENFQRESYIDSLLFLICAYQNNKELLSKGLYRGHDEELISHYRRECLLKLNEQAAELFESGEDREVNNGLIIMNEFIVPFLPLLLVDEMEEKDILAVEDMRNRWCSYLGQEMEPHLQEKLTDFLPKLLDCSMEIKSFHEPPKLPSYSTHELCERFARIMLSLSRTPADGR
# In short: as §1
# USP28 = target: T3, USP28 (UniProt Q96RU2)
# T3 sequence (whole entry): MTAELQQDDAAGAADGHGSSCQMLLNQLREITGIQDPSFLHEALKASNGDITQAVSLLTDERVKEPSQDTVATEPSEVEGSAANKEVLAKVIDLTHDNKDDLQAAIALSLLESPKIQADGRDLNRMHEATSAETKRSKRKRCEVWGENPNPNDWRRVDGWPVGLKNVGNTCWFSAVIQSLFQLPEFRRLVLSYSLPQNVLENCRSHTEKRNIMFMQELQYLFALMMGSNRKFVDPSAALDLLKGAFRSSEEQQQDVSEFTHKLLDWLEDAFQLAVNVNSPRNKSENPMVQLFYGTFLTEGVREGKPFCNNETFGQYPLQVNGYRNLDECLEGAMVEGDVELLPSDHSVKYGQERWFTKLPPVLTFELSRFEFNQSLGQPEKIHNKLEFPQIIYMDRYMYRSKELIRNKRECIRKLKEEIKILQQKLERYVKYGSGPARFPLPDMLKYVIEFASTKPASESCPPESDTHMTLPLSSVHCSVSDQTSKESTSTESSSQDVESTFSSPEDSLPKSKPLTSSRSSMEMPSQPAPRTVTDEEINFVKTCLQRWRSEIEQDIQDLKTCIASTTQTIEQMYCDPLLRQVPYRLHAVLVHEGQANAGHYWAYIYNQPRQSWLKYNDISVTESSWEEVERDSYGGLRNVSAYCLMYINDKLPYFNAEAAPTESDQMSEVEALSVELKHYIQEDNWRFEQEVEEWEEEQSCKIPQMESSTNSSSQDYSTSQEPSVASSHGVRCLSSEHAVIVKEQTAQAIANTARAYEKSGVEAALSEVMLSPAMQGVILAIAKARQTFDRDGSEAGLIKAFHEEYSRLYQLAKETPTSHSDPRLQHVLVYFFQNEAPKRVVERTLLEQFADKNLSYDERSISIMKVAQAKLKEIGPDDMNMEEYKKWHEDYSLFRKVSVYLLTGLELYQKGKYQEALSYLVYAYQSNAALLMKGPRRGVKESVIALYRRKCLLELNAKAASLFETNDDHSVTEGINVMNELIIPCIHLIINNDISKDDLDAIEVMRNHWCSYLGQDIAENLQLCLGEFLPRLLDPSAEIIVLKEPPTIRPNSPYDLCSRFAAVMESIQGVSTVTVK
# In short: as §1
# Sequence of USP24 (Q9UPU5 whole entry): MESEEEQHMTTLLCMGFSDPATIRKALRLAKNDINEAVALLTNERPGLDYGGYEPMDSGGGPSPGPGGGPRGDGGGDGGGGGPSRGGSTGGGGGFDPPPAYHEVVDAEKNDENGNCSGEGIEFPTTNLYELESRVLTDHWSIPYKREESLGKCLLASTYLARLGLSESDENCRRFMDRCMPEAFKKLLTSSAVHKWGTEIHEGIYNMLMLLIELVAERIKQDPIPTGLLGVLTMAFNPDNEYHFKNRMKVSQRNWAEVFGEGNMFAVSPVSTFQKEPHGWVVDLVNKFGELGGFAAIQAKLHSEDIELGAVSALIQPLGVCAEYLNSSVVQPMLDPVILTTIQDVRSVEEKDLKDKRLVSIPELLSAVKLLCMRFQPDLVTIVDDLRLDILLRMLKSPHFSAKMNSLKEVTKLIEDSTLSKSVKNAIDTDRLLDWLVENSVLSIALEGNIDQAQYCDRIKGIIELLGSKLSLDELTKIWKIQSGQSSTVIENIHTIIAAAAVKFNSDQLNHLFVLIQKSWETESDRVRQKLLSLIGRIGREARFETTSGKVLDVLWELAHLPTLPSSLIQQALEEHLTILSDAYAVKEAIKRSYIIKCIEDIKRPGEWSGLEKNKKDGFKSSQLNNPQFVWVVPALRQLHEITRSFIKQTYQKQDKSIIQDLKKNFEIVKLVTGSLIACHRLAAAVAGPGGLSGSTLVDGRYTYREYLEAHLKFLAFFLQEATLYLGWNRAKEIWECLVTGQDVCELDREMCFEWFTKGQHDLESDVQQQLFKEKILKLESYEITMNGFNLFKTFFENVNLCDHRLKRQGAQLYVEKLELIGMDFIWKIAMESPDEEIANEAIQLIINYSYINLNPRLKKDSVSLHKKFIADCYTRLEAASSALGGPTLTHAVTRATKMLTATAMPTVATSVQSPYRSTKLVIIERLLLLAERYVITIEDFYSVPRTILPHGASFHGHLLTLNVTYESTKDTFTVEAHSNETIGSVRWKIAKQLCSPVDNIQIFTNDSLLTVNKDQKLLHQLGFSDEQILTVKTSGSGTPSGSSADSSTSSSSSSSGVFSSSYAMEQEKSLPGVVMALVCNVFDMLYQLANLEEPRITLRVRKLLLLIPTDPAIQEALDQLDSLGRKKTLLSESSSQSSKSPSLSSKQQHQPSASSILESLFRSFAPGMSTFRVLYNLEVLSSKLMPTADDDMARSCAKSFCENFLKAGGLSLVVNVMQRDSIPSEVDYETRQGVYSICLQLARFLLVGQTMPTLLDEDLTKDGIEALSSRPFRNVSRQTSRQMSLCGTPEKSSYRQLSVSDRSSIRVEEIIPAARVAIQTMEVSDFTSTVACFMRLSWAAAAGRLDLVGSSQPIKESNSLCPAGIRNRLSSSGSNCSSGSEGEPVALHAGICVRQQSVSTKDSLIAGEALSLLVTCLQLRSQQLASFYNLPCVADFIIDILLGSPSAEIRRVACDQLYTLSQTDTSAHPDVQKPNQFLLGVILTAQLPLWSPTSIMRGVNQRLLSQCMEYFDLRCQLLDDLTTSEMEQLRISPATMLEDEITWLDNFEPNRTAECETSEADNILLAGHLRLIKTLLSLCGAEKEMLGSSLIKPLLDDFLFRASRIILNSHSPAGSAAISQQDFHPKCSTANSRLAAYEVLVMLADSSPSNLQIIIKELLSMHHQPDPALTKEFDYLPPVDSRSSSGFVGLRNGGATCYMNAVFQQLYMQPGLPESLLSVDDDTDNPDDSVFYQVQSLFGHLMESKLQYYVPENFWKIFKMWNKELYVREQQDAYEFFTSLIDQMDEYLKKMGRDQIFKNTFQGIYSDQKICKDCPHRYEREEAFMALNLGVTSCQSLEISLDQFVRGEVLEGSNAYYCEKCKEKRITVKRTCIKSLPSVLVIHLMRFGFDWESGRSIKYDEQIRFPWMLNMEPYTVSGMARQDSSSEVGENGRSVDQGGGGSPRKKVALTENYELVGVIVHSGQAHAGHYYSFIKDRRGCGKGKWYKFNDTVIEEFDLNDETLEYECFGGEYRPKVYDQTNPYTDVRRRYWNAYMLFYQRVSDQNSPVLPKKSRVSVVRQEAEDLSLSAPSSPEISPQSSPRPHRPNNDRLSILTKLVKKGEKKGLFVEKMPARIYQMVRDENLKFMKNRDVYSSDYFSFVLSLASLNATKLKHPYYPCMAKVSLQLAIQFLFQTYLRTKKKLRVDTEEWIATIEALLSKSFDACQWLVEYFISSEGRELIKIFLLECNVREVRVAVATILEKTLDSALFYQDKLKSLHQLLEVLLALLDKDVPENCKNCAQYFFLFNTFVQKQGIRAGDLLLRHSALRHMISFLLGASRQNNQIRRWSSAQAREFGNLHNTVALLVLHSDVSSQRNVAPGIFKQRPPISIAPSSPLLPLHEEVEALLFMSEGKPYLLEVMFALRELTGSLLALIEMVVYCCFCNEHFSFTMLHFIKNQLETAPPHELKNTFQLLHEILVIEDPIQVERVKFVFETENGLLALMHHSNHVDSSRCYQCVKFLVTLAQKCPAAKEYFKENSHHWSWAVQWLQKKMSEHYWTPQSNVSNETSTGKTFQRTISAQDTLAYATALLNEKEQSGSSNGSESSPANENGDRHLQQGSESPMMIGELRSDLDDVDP
# Sequence of USP16 (Q9Y5T5 whole entry, looked up, the tested form may be a part): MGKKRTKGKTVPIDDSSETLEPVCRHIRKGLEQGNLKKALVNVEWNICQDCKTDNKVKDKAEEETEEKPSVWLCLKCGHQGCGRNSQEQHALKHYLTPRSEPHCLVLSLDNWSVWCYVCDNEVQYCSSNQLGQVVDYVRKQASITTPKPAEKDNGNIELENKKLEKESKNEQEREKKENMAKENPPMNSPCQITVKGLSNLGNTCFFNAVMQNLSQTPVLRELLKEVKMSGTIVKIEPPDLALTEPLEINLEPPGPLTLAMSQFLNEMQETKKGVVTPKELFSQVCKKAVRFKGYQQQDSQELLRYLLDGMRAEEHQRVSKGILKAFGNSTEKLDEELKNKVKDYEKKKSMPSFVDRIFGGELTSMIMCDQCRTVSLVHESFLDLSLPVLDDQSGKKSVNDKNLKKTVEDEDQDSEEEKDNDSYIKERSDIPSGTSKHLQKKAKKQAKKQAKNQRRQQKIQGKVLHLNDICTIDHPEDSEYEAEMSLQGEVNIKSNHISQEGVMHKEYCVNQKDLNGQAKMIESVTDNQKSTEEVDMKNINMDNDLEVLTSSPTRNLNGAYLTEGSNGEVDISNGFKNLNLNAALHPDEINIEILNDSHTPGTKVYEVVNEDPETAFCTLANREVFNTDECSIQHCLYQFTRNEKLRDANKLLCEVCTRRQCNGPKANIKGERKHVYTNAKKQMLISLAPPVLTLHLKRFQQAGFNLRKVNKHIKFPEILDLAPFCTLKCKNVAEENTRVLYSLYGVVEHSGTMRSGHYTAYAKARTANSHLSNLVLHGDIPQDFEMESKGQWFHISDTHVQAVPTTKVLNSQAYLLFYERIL
compound,measurement,setting,value
Cl.O=C(CCl)N1CCC(n2nc3ccccc3n2)CC1,log2 ratio of Biotin-Ahx-Ub-VS probe labelling,USP16,-0.441
same,log2 ratio of Biotin-Ahx-Ub-VS probe labelling,USP19,-0.666
same,log2 ratio of Biotin-Ahx-Ub-VS probe labelling,USP24,-1.08 (active)
same,log2 ratio of Biotin-Ahx-Ub-VS probe labelling,USP25,-0.61
same,log2 ratio of Biotin-Ahx-Ub-VS probe labelling,USP28,-0.611
